Outcome and AC50 data for ten compounds are collected here from PubChem BioAssay (EPA / NIEHS).

Some compounds were tested as several samples or in several runs, with calls that do not always agree. The source made the active and inactive calls. Rule for the calls: active = hit-call score of the fitted dose curve at least 0.9, where 1 is the maximum; inactive = score below 0.9.

A short description of this assay: CCTE_Shafer_MEA_dev_network_spike_number: CCTE's Neural Network Formation Assay for Number of Network Spikes, Shafer Lab (AID 2284048).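 For AC50: fit as a loss of signal meaning fewer network spikes than DMSO.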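 Note: synchronized bursts across electrodes counted on days 5 7 9 12 and integrated as AUC.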 As for the experimental part:
CCTE_Shafer_MEA_dev assay is conducted using Axion Biosystems 48 well microelectrode array (MEA) plates and Maestro recording system. Each well of the MEA plate contains a grid of 16 microelectrodes embedded in the culture surface. Electrically active cells, such as neurons, can be cultured over the electrodes, and electrical activity in these cells can be recorded extracellularly. The spontaneous firing of neurons is captured from each electrode on a microsecond timescale providing both temporally and spatially precise data. […] The CCTE_Shafer_MEA_dev assay uses primary cultures of rat cortical neurons. Recordings are made on days post-plating 5, 7, 9 and 12. As these cultures mature over time, neural networks develop functional activity and form cohesive networks in which electrical activity can be highly coordinated. CCTE_Shafer_MEA_dev_network_spike_number is 1 of 19 assay components of the CCTE_Shafer_MEA_dev assay. It measures the number of network spikes (temporally-clustered groups of action potential firing across multiple electrodes) during a recording in a microelectrode array (MEA) using Axion Biosystems Maestro 768 channel amplifier with the AxIS adaptive spike detector. To collapse across multiple recordings made on days post-plating 5, 7, 9 and 12, the trapezoidal area-under-the-curve of the component is calculated.Data from the assay component CCTE_Shafer_MEA_dev_network_spike_number was analyzed into 1 assay endpoint. This assay endpoint, CCTE_Shafer_MEA_dev_network_spike_number, was analyzed in the negative analysis fitting direction relative to DMSO as the negative control and baseline of activity. Using a type of functional reporter, gain or loss-of-signal activity can be used to understand electrical activity.
On the day prior to culture, each well was coated thoroughly with 150 uL of 0.05% polyethyleneimine (PEI, Sigma Cat P3143) in 50 mM HEPES (Sigma Cat H7523) at a pH of 8. The plate was incubated at 37C for one hour. PEI was rinsed out with 500 uL of sterile water three times. Plates were stored at 4C until the day of culture. This culture was plated at a seeding density of 1.5 x 10^5 cells/well on a 48-well MEA plate, prepared as described above. Cells were administered via a 25 uL media/laminin ([…]; Sigma Cat L2020-1MG) drop directly onto the microelectrode array, as adding the cells with the laminin results in better attachment than pre-coating with laminin. After 2 hours, an additional 475 uL of cortical media was added and the cells returned to the incubator. Exposure starts at day 0 of plating and is continued over twelve days of network development until the experiment is terminated. Cells are fed with fresh medium on DIV 5 and 9, following the recordings on those days. The entire volume of media in the well is exchanged and any vehicle or compound treatment is renewed. Complete details are found in OP-NHEERL/ISTD/SBB/TJS/2015-03-r0 (available on request, email shafer.tim@epa.gov). Measurement of the electrical activity is non-invasive, and recordings can be made from the same plate over multiple different days of the culture. In cortical neurons, this allows for the measurement of extracellular action potentials over the period during which networks form in the MEA plate.
Regarding `CN1CCC[C@H]1c1cccnc1`, the call was inactive. As for `CC#C[C@]1(O)CC[C@H]2[C@@H]3CCC4=CC(=O)CCC4=C3[C@@H](c3ccc(N(C)C)cc3)C[C@@]21C`, the AC50 (usually the concentration at which the activity in the assay is half-maximal) is 8.75 µM (active) and the outcome was inactive. On to `c1ccc2c(c1)Cc1ccccc1-2`, for which the outcome was inactive. With `c1ccc2c(c1)ccc1ccccc12`, the compound was called inactive. In the case of `CC1=C(/C=C/C(C)=C/C=C/C(C)=C/C(=O)O)C(C)(C)CCC1`, the AC50 is 7.99 µM (active).

With `c1ccc2cc3c(ccc4ccccc43)cc2c1`, the call was inactive.

As to `OCCC(F)(F)C(F)(F)C(F)(F)C(F)(F)C(F)(F)C(F)(F)C(F)(F)C(F)(F)F`, the compound was called inactive. Same read-out and setting: as for `OCCC(F)(F)C(F)(F)C(F)(F)C(F)(F)C(F)(F)C(F)(F)F`, the entry is “inactive”; as for `C=C(C)C(=O)OCCC(F)(F)C(F)(F)C(F)(F)C(F)(F)C(F)(F)C(F)(F)F`, “inactive”. As to `CC(O)CO` (stereo unspecified), the outcome was inactive.
